Laboratory results: PubChem BioAssay (NCI)
About 83,000 compounds went through this panel and 20% of them were active in at least one assay; those are over-represented in the sample as a whole.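 The endpoint reported here, percent growth, reads 100 for growth as untreated, 0 for no net growth and -100 for all cells dead.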 Unmarked numbers belong to inactive results. Active and inactive are the calls of the source. The calls were made as follows: active = growth percent below 10; inactive = the rest.

What follows are compounds tested on HL-60(TB) leukemia (assay: NCI-60 one-dose screen, 48 h (100 = growth as untreated, 0 = no growth, -100 = all killed)). Settings: 10 µM unless noted.

SMILES | growth
Clc1ccc2c(Nc3ccc4oc(NCCN5CCCC5)nc4c3)ccnc2c1 | 72.3%
CC1(C)N=C(N)N=C(N)N1c1ccc(F)c(C(F)(F)F)c1 | 13.4%
O=C(NNC(=O)c1nc2cc(F)ccc2n2cccc12)c1cnccn1 | 17.8%
c1ccc(-c2c(-c3ccccc3)[n+](Cc3ccc4ccccc4c3)c(-c3ccc(-c4nc5ccccc5s4)cc3)n2Cc2ccc3ccccc3c2)cc1 | -57.2% (active)
O=C(CN1CCN(c2cc3c(cc2F)c(=O)c(C(=O)O)cn3C2CC2)CC1)N/N=C/c1ccncc1 | 98%
Nc1nc(OCc2ccccc2)c2[nH]cnc2n1 | 62.7%
O=C(O)C[C@H](O)C[C@H](O)/C=C/c1c(C2CC2)nc2ccccc2c1-c1ccc(F)cc1 | 66.2%
COc1cc2nc(-c3cnc(N(C)C)nc3)nc(NC3CCN(Cc4ccccc4)CC3)c2cc1OC | -52.3% (active)
Cn1ccnc1C(=O)/C=C/c1ccc(C(=O)Nc2nc3ccccc3[nH]2)cc1 | 26.7%
O=C1/C(=C/c2cc(F)cc(F)c2)Cc2cc(F)cc(F)c21 | 122%
COc1cccc(Nc2ncnn3ccc(CN4CC[C@@H](N)[C@H](O)C4)c23)c1 | 73.8%
Cc1ccc(-c2nc(N3CCN(C(=O)c4ccc(OC(F)(F)F)cc4)CC3)c3ccccc3n2)cc1 | 97.5%
NC(=O)C1CCCN(Cc2c[nH]c3ccccc23)C1 (stereo unspecified) | 102%
NS(=O)(=O)N(c1cc(C(F)(F)F)cc(C(F)(F)F)c1)C1CCN(Cc2ccc(F)cc2)CC1 | 26.3%
C=C1C(=O)O[C@H]2[C@H]1CC/C(COC(=O)CCCCC(=O)OC/C1=C/CC[C@@]3(C)O[C@H]3[C@H]3OC(=O)C(=C)[C@@H]3CC1)=C\CC[C@@]1(C)O[C@@H]21 | 2.37% (active)
CCCCCN1C=C/C(=C\C(=O)N(C)c2ccc(Oc3ccccc3)cc2)c2ccccc21 | 66.9%
Nc1c(C(=O)Nc2ccccc2)sc2nc3c(cc12)CN(C(=O)OCc1ccccc1)CC3 | 17.1%
CCCCCc1ccnc(CC(=O)c2ccc(OC)cc2)c1 | 110%

SMILES | growth
CCN(CC)S(=O)(=O)c1ccc(NC(=O)CSc2nnc(C)n2-c2ccccc2)cc1 | 132%
Cc1ccc(NCc2cn(-c3ccc(C(=O)O)cc3)nc2-c2ccc(C(=O)O)cc2)cc1 | 106%
CSc1nnc(-c2sc3nnc(-c4ccccc4)c(-c4ccccc4)c3c2O)o1 | 107%
C=C1C(=O)O[C@H]2[C@H]1CC/C(CNC(=O)/C=C/c1ccc(Cl)cc1Cl)=C\CC[C@@]1(C)O[C@@H]21 | -27.4% (active)
COc1ccc(-c2ccc(-c3ccc(C(=N)N)o3)o2)cc1 | -46.2% (active)
O=C(Nc1cccc(-n2cc(-c3ccncc3)c(-c3cc(O)cc(Cl)c3)n2)c1)Nc1ccc(Cl)c(C(F)(F)F)c1 | -26.9% (active)
CC(C)(C)n1cc(-c2ccnc(NCCNS(=O)(=O)c3ccc(C(F)(F)F)cc3)c2)c(-c2ccccc2)n1 | 83.9%
COc1ccc(-c2nc(-c3nc4ccc(C)cc4[nH]3)cc3c2[nH]c2ccccc23)cc1 | 31.4%
Clc1cccc(Cl)c1Nc1ccc2nnc(-c3ccncc3)n2n1 | 88.7%
COc1ccc(C2CC(=O)Nc3c2c(C)nn3-c2nc3ccccc3[nH]2)cc1 (stereo unspecified) | -17% (active)
CN(C)C(=O)OCc1nc2c(N3CCOCC3)nc(-c3ccccc3)nc2n1C | -29.2% (active)
C=C(C)[C@@H]1CC[C@]2(C(=O)NC3CCCCC3)CC[C@]3(C)[C@H](CC[C@@H]4[C@@]5(C)CCCNC(C)(C)[C@@H]5CC[C@]43C)[C@@H]12 | 23.7%
COc1cc2cc(NCc3ccncc3)nc(C)c2cc1OC | 103%
CCCCCCCCCCCC(c1ccccc1)[N+](C)(C)C (stereo unspecified) | -30.5% (active)
C=C(c1ccc(C(=O)O)cn1)c1cc2c(cc1C)C(C)(C)CCC2(C)C | 84.9%
COc1ccc(/C=C/C(=O)c2ccc(B(O)O)cc2)cc1O | 37.7%
CCC#CC[C@H]1C/C=C2/C(=O)C=C[C@@H]2C/C=C\CCCC(=O)O1 | -19.1% (active)
Cc1nnc2c3nnc(-c4ccc(Cl)cc4)n3c3ccccc3n12 | 101%
